We go through 50 compounds from PubChem BioAssay AID651820 (National Center for Advancing Translational Sciences (NCATS), 2012).

Molecules are shown by their SMILES. Out of some 340,000 compounds screened, about 12,000 (3.5%) were called active. Another 18% or so got no clear call; they are omitted. The sample as a whole holds a higher share of actives than the screen did. Unmarked numbers belong to inactive results. The call rests on the fitted dose curve; in most records, active means well fitted inhibition curve with a large enough effect; inconclusive means small, poorly fitted or top-dose-only effect, or another doubt; inactive means no such curve, though single readings can be large or run the other way.
On the % scale 0 is the no-effect control and ±100 the full control effect; potency means the concentration at half of the fitted maximal effect.

The assay can be described thus: qHTS Assay for Inhibitors of Hepatitis C Virus (HCV). As to conditions: Huh7.5.1 HCVcc-Cre infection, luciferase reporter, 44 h; series mostly up to 41.8 µM; activity change, negative = inhibition: at the top concentration. The method, boiled down:
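1,000 cells/well; 4 h culture; + compound; + HCVcc-Cre (~0.5 moi); 44 h; luciferase substrate, RT 15 min; read 15 sec.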
For orientation: In qHTS, concentration-response curves come from the screen itself.
`OC(c1ccc(Cl)cc1)C(CN1CCOCC1)c1ccccc1` (stereo not given): the “activity change, negative = inhibition” value was 12.9%. Still for that read-out and setting: in the case of `O=[N+]([O-])c1ncc(Br)cc1Nc1ccccc1` it was 11.3%. In the case of `COC(=O)C1=C(c2cc3ccccc3s2)C[C@@H]2CC[C@H]1N2C(=O)NC(C)C`, the “activity change, negative = inhibition” value is -26.4%.

On to `Cc1ccc(NS(=O)(=O)c2ccc(-c3coc(C)n3)cc2)c(C)c1`, for which the Potency is 11.2 µM (active).

On to `Cn1nnnc1SCC(=O)Nc1nc2ccccc2s1`, for which the “activity change, negative = inhibition” value is -9.51%. Still for that read-out and setting: in the case of `COc1ccccc1OCC(O)CN1CCOCC1` (stereo not given) it was 27.6%; in that of `CC1CCN(C(=O)CCc2nnc3ccc(NCc4ccco4)nn23)CC1`, 18.5%. As to `CC(=O)Nc1ccc(-c2csc(NC=C3C(=O)OC(C)(C)OC3=O)n2)cc1`, the “activity change, negative = inhibition” value was -9.72%. Same read-out and setting: the result for `CSCCC(NC(=O)c1ccco1)C(=O)Nc1cc(C)ccn1` (stereo not given) reads 30.5%. With `COC(=O)CNS(=O)(=O)c1ccc(OC)cc1`, the “activity change, negative = inhibition” value was 32.7%. Same read-out and setting: the result for `S=c1ccc2ccccc2[nH]1` reads 8.78%; that for `Cc1cc(/C=N/NC(=O)c2cccnc2)c(C)n1CC(C)C`, 8.27%. Consider `O=C(CCl)N(Cc1cccc([N+](=O)[O-])c1)c1cccc(Cl)c1`, for which the Potency was 3.98 µM (active). Regarding `CCOc1cccc(C(=O)Nc2nnc(-c3cccs3)s2)c1`, the “activity change, negative = inhibition” value is 21.8%. For `CCCSc1nc2sc3c(c2c(=O)n1-c1ccc(OC)cc1)CCN(C)C3`, the Potency is 11.2 µM (active). In the case of `COC(=O)C1=C(c2cc3ccccc3o2)C[C@@H]2CC[C@H]1N2C(=O)NC1CCCCC1`, the Potency was 7.94 µM (active). Take `COc1cc(Nc2nc3ccc(Cl)cc3n3cnnc23)cc(OC)c1OC`: the “activity change, negative = inhibition” value was 0.274%. Regarding `Cc1ccc(N(CC(=O)Nc2cccc(N(C)S(C)(=O)=O)c2)S(C)(=O)=O)cc1`, the “activity change, negative = inhibition” value was -11.3%. As for `COc1ccc(-c2ccc3c(c2)C2CC3CCN2CCC#N)cc1` (stereo not given), the activity change, negative = inhibition was -2.86% [at 8.37 µM]. Still for that read-out and setting: in the case of `Cc1cccc(NC(=O)c2cccc(C(F)(F)F)c2)c1` it was -13%; in that of `O=C(CN1CCOCC1)Nc1cc(Cl)ccc1Cl`, 0.835%.

In the case of `COC(=O)[C@]1(Cc2ccccc2)N[C@H](CN(C)S(=O)(=O)c2ccc(OC(F)(F)F)cc2)[C@@H]2C(=O)N(Cc3ccccc3)C(=O)[C@@H]21`, the Potency was 7.08 µM (active). For the compound `CCCCNC(=O)CSc1nnc(-c2ccco2)n1C`, the “activity change, negative = inhibition” value is 11.8%. With `Cn1c(=O)c(Sc2ccc(Cl)cc2)c(O)c2ccccc21`, the “activity change, negative = inhibition” value was 10.3%. The same measure, in the same setting: the result for `O=[N+]([O-])c1ccc(N2CCN(S(=O)(=O)c3ccc4ccccc4c3)CC2)cc1NCc1ccco1` reads -2.92%. Same read-out and setting: in the case of `CCCCn1c(=O)c(C(C)=O)c(O)c2ccccc21` it was 1.24%. With `COC(=O)c1cc(C(=O)CSc2nc(C)cc(C)n2)ccc1O`, the “activity change, negative = inhibition” value is 8.38%.

`Cc1cc(NC(=O)C(C)N2C(=O)c3ccccc3S2(=O)=O)no1` (stereo not given): the “activity change, negative = inhibition” value is 2.31%. `CCN(CC(=O)NC(C)C)C(=O)c1cc(S(=O)(=O)N2CCCCC2)ccc1N1CCCCC1`: the “activity change, negative = inhibition” value was 26.8%.

For `Cc1cc(NC(=O)CSc2nc3ccccc3n2CC(C)C)no1`, the “activity change, negative = inhibition” value was -11.2%. Still for that read-out and setting: the result for `O=C(COC(=O)c1cc(S(=O)(=O)N2CCOCC2)ccc1Cl)NCCc1ccccc1` reads 5.53%; that for `Cc1cccc(C(=O)NCc2nnc(SC(C)C(=O)Nc3nnc(C)s3)n2C)c1` (stereo not given), -37%. `CC1(C)Cc2cccc(OCC(=O)N3CCN(c4ccc([N+](=O)[O-])cc4)CC3)c2O1`: the Potency is 10 µM (active).

As for `c1ccc(Nc2nc(-c3ccncc3)cs2)nc1`, the Potency is 11.2 µM (active). As to `CC1(c2ccccc2)NC(=O)N(CC(=O)Nc2cc(Cl)ccc2N2CCOCC2)C1=O` (stereo not given), the “activity change, negative = inhibition” value is 10.1%.

On to `Cc1ccc(-c2cc(=O)[nH]c(NCc3ccccc3)n2)cc1`, for which the “activity change, negative = inhibition” value is 12.1%. Regarding `COc1cccc(CNC(C)C(=O)Nc2ccc(S(=O)(=O)N3CCCC3)cc2)c1` (stereo not given), the “activity change, negative = inhibition” value was -22%.

Regarding `COc1cc(CN2CCC(n3nccc3NC(=O)CCCc3ccccc3)CC2)ccc1O`, the “activity change, negative = inhibition” value was -21%. On the same count and under the same terms, in the case of `Cc1ccc(C)c(NC(=O)CN(C)C(=O)COc2ccc3ccccc3c2)c1` it was 4.35%; in that of `Cc1ccc(C)c(OCC(=O)N2CCN(C(=O)c3ccco3)CC2)c1`, -2.2%. With `COc1cc(NC(=O)COC(=O)c2cc(S(=O)(=O)N3CCOCC3)ccc2F)cc(OC)c1`, the “activity change, negative = inhibition” value is -6.05%. For `O=C(OCCOc1ccccc1F)c1cc(S(=O)(=O)N2CCOCC2)ccc1F`, the “activity change, negative = inhibition” value is -3.68%.

On to `O=C(Nc1cccc(-c2cccc(Cl)c2)c1)C1CCN(C2CCC2)CC1`, for which the Potency was 12.6 µM (active).

Regarding `Cc1ccc(C(=O)NCCNC(=O)c2cnccn2)cc1`, the “activity change, negative = inhibition” value was 4.04%. Take `COc1ccc(-c2cc(C(F)(F)F)nc(S(C)(=O)=O)n2)cc1OC`: the Potency is 10 µM (active). As to `Cc1ccc(-c2nc(CSCC(=O)NC3CCN(Cc4ccccc4)CC3)c(C)o2)cc1`, the Potency is 12.6 µM (active). For `Cc1ccc(CSc2nc3[nH]ncc3c(=O)[nH]2)cc1`, the “activity change, negative = inhibition” value is -3.65%.

On to `CC1CCCCC1NC(=O)Cn1c(=O)cnc2ccccc21` (stereo not given), for which the “activity change, negative = inhibition” value is 10.8%. Turning to `Cc1nc2ccccc2c(=O)n1-c1ccc(F)c(NC(=O)c2cccs2)c1`, the “activity change, negative = inhibition” value is -0.715%. With `Cc1cc(C)nc(SCC(=O)c2ccc(Cl)cc2)n1`, the Potency is 2.82 µM (active).
